Measurements reported in PubChem BioAssay (NCATS).
Records with an inconclusive call do not appear. Calls of active or inactive are those of the source. Calls follow the shape of the dose curve; as a rule, active = well fitted cell-killing curve with a large enough effect; inconclusive = small, poorly fitted or top-dose-only effect, or effect the other way; inactive = flat fitted curve, though single readings scatter.
% is scaled to controls: 0 for no effect and ±100 for the full control effect.

The compounds below were run on SKOV3 (assay: Primary qHTS to identify gynecologic anti-cancer compounds using libraries of approved drugs and bioactive compounds (AID 1345084; also: nearly all actives have a fitted effect of over 55% in size)). Settings: Gynecologic cancer cell panel viability, ATPlite luminescence, 48 h; series mostly up to 57.5 µM; activity change, negative = cytotoxicity: at the top concentration.
How it was run: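 Cells, 1,000 per well, plated 16 h, then exposed 48 h at 37 C to compounds. Viability by ATPlite luminescence after 15 min at room temperature.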
With `C=C1C(=O)O[C@@H]2/C=C(\CO)CC/C=C(\CO)[C@H](OC(C)=O)C(OC(=O)C(C)CC)C12` (stereo not given in full) the “activity change, negative = cytotoxicity” value was -0.394% [at 25.3 µM] (inactive). `O=C(NCC1CCN(Cc2cccc(Cl)c2)CC1)[C@@H]1CCCN(c2ncnc3c2nc2n3CCCC2)C1` was tested, and the “activity change, negative = cytotoxicity” value was -1.52% (inactive). For `C=C1C(=O)O[C@H]2C1CCC(C)=C1C(=O)C=C(C)[C@@]12O` (stereo not given in full), the “activity change, negative = cytotoxicity” value was -5.49% (inactive). For `COC(=O)/C=C/C=C/C(=O)OC1C=C2COC(=O)C2(O)C2(C)CCCC(C)(C)C12` (stereo not given), the “activity change, negative = cytotoxicity” value was 0% [at 25.3 µM] (inactive). With `CC1(C)CC[C@]2(C(=O)O)[C@H](O)C[C@]3(C)C(=CCC4[C@@]5(C)CC[C@H](O[C@@H]6O[C@H](CO[C@@H]7OC[C@H](O)[C@H](O)[C@H]7O[C@@H]7OC[C@H](O)[C@H](O)[C@H]7O)[C@@H](O)[C@H](O)[C@H]6O)C(C)(C)C5CC[C@]43C)[C@@H]2C1` (stereo not given in full) the activity change, negative = cytotoxicity was 13.8% [at 11.6 µM] (inactive).
